# Values without a mark were called inactive. For some of these results: Measured potencies and affinities stand elsewhere. Active and inactive are the calls of the source. Unless noted, no rule for the calls is given here.
# Tests used:
# [1] = antimalarial activity against Dd2 strain (AID 2302;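 active = growth inhibition above 50% at the single 2 µM test dose, taken to imply half-maximal potency below 2 µM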;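 also: 0% = DMSO untreated growth and 100% = chloroquine plus artemisinin killed control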); conditions: P. falciparum Dd2 in RBCs, LDH growth readout, 72 h; at 2 µM; hits give high values
# [2] = human hepatoma cell viability loss – ATP luminescence, cytotoxicity control for P. falciparum antimalarial project, primary screen (AID 2303;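 active = inhibition above 50%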;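 also: 0% = DMSO wells and 100% = digitonin-killed cells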); conditions: HepG2 viability, 24-48 h, at 10 µM, hits give high values
# [3] = target: L-lactate dehydrogenase (Plasmodium falciparum (isolate CDC / Honduras)) (UniProt Q27743); test: PfLDH activity inhibition – cell lysate, 3D7 strain, counter-screen for P. falciparum growth inhibition project (AID 2304);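 also: 0% = vehicle and 100% = reference inhibitor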; conditions: P. falciparum 3D7 crude extract, LDH APAD/NBT absorbance; at 2 µM; hits give high values
# Chain of L-lactate dehydrogenase (Plasmodium falciparum (isolate CDC / Honduras)) (Q27743 whole entry, looked up): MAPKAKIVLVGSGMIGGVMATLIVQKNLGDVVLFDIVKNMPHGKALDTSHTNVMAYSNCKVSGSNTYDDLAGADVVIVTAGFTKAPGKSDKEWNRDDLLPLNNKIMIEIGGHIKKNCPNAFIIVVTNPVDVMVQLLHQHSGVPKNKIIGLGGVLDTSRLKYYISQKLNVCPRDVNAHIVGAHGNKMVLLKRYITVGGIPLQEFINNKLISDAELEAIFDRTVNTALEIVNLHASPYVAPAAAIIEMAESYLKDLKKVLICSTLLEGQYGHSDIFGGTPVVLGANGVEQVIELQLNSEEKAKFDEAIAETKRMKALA
# [4] = inhibition of 3D7 malaria parasite growth – strain 3D7 (AID 2306);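 also: 0% = DMSO wells and 100% = chloroquine plus artemisinin control wells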; conditions: P. falciparum 3D7 erythrocytic growth, LDH absorbance, 72 h; at 2 µM; hits give high values
# [5] = target: Calcium-dependent protein kinase 1 (Plasmodium falciparum (isolate 3D7)) (UniProt P62344); test: PfCDPK1 kinase inhibitors, biochemical, TCAMS library (AID 1159585; cut-off not given, nearly all actives have IC50 up to about 0.98 µM;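 also: inhibitors leave more ATP so luminescence rises with inhibition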); conditions: recombinant PfCDPK1, Kinase-Glo ATP depletion luminescence
# Chain of Calcium-dependent protein kinase 1 (Plasmodium falciparum (isolate 3D7)) (P62344 whole entry, looked up): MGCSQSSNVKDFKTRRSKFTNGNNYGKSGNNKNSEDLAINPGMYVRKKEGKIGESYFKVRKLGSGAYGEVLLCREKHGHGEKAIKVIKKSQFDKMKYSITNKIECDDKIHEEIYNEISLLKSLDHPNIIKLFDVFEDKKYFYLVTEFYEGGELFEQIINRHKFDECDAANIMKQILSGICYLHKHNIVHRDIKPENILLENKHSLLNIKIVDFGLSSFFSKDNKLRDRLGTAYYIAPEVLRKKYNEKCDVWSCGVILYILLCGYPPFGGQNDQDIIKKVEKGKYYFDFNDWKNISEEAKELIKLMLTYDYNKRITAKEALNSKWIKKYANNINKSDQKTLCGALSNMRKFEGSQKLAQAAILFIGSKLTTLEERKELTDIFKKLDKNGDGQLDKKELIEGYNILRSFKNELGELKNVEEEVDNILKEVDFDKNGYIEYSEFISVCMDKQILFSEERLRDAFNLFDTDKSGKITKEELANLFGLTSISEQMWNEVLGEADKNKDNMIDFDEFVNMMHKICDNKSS
# [6] = target: Plasmodium falciparum protein kinase 6 (PK6, PF3D7_1337100) (UniProt Q8IDW1); test: PfPK6 kinase inhibitors, biochemical, TCAMS library (AID 1159586); conditions: recombinant PfPK6, Kinase-Glo ATP depletion luminescence
# Chain of Plasmodium falciparum protein kinase 6 (PK6, PF3D7_1337100) (Q8IDW1 1-305): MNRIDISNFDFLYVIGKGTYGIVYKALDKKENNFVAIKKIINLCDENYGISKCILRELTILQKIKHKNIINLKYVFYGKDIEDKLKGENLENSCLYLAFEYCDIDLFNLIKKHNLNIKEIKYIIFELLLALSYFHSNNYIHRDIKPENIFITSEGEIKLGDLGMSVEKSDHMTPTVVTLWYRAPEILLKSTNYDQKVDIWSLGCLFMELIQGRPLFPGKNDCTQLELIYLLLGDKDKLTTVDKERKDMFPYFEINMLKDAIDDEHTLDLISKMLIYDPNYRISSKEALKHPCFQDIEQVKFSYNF
# [7] = target: Protein kinase 7 (PK7), Plasmodium falciparum 3D7 (PF3D7_0213400) (UniProt Q7YTF7); test: inhibition of Plasmodium PK7 catalytic activity – biochemical, TCAMS antimalarial set, Kinase-Glo luminescence (AID 1159587); conditions: recombinant PfPK7, Kinase-Glo ATP depletion luminescence
# Chain of Protein kinase 7 (PK7), Plasmodium falciparum 3D7 (PF3D7_0213400) (Q7YTF7 1-343): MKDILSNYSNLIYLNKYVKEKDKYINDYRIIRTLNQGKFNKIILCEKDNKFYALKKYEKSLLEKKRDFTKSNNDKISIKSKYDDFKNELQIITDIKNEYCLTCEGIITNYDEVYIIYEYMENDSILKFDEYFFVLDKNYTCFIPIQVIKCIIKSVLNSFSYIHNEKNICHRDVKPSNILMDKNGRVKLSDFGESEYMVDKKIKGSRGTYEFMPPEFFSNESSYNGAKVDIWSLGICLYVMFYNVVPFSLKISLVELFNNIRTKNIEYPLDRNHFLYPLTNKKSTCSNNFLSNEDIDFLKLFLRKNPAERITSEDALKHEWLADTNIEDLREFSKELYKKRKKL
# [8] = target: Calcium-dependent protein kinase 4 (Plasmodium falciparum (isolate 3D7)) (UniProt Q8IBS5); test: PfCDPK4 kinase inhibitors, biochemical, TCAMS library (AID 1159588; cut-off not given, nearly all actives have IC50 up to about 0.91 µM); conditions: recombinant PfCDPK4, Kinase-Glo ATP depletion luminescence
# Chain of Calcium-dependent protein kinase 4 (Plasmodium falciparum (isolate 3D7)) (Q8IBS5 whole entry, looked up): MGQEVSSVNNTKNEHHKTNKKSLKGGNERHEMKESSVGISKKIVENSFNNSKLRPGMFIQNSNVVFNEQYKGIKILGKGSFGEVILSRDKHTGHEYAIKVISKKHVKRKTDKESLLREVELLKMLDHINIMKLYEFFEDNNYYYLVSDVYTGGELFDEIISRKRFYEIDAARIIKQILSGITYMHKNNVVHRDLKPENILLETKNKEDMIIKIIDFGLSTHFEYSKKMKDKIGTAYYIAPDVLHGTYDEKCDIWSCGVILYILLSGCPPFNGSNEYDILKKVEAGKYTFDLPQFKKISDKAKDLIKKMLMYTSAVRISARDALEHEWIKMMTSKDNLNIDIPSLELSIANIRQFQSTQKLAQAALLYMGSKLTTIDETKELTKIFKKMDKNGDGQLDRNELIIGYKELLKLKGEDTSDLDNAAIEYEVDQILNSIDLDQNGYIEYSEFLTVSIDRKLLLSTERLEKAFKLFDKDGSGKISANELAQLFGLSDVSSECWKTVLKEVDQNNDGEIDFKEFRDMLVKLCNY
Structure (SMILES),growth inhibition [1],inhibition [2],inhibition [3],growth inhibition [4],outcome [5],outcome [6],outcome [7],outcome [8]
Cc1ccc(NC(=S)NC2CCN(CCCCCNC(=O)/C=C/c3ccc(Cl)c(Cl)c3)CC2)cc1Cl,56% (active),45%,7%,100% (active),inactive,inactive,inactive,inactive
CC(C)CCN1CCC(Oc2ccc(NC(=O)c3cccs3)cc2Cl)CC1,96% (active),31%,-6%,97% (active),inactive,inactive,inactive,inactive
CSc1nccc(-c2ccc3ccnc(N)c3c2)n1,98% (active),30%,0%,101% (active),inactive,inactive,inactive,inactive
CS(=O)(=O)c1ccc(CNCc2ccc(-c3ccc(-c4nc5ccc(F)cc5[nH]4)s3)cc2)cc1,97% (active),22%,0%,102% (active),inactive,inactive,inactive,inactive
CC(C)(C)NCCN(Cc1ccc(-c2ccc(C(F)(F)F)cc2)cc1)C(=O)Cn1c(CCc2cccc(F)c2F)nc(=O)c2ccccc21,68% (active),46%,-4%,99% (active),inactive,inactive,inactive,inactive
Cc1ccccc1C1CCN(C2CCC(NC(=O)c3ccc(-c4cccs4)s3)CC2)CC1 (stereo not given),54% (active),58% (active),-2%,101% (active),inactive,inactive,inactive,inactive
COc1ccc2nccc([C@@H](O)CN3CCC(NCc4nc5cc(F)ccc5o4)CC3)c2c1,12%,14%,-8%,102% (active),inactive,inactive,inactive,inactive
Cc1nc(C(C)Nc2nncc(-c3ccc(Cl)cc3)n2)cs1 (stereo not given),55% (active),-15%,-2%,91% (active),inactive,inactive,inactive,inactive
COc1cc(NC(=O)Nc2cc(C)nc3ccccc23)cc(OC)c1,57% (active),5%,-4%,104% (active),inactive,inactive,inactive,inactive
CN(C)CCCNCc1ccc(-c2ccc(C(F)(F)F)cc2)cc1,35%,30%,-4%,96% (active),inactive,inactive,inactive,inactive
Cc1cc(C(=O)Nc2ccc3c(c2)CCN3C2CCN(Cc3cccc(F)c3F)C2)no1 (stereo not given),94% (active),0%,-4%,95% (active),inactive,inactive,inactive,inactive
N#CCCN1CCN(Cc2ccc(-c3ccc(-c4nc5ccc(F)cc5[nH]4)s3)cc2)CC1,38%,58% (active),6%,99% (active),inactive,inactive,inactive,inactive
Nc1nc(N)c2cc(Sc3ccc4ccccc4c3)ccc2n1,92% (active),66% (active),0%,95% (active),inactive,inactive,inactive,inactive
COc1ccc(-c2ccc(NC(=O)c3cccc(Cl)c3)cc2)cc1CNC(C)C,88% (active),26%,1%,100% (active),inactive,inactive,inactive,inactive
O=C(Nc1ccc(-c2cccc(-c3nc4ccccc4[nH]3)c2)cc1)Nc1ccsc1,90% (active),56% (active),-7%,101% (active),inactive,inactive,inactive,inactive
Cc1cc(Nc2ccc(C)c(Cl)c2)n2ncnc2n1,91% (active),6%,-1%,98% (active),inactive,inactive,inactive,inactive
COCc1cc(C)nc2sc(C(=O)Nc3cc(C(C)(C)C)ccc3O)c(N)c12,57% (active),-9%,-2%,85% (active),inactive,inactive,inactive,inactive
CC1(C)N=C(N)N=C(N)N1O,1%,7%,-5%,93% (active),inactive,inactive,inactive,inactive
Cc1ccc(-c2ccc3c(c2)C=C(C(=O)NC2CCN(CCNC(=O)c4cccc(C(F)(F)F)c4)CC2)CCC3)cc1,56% (active),25%,-3%,100% (active),inactive,inactive,inactive,inactive
O=C(Nc1ccc(-c2ccc(CN3CCNCC3)cc2)cc1)c1cccc(Cl)c1,16%,58% (active),2%,91% (active),inactive,inactive,inactive,inactive
